In a collection of fitness landscapes (doi:10.1016/j.celrep.2020.107928):
Over roughly 81,000 sequences, “one-hybrid fitness for binding parS DNA” has its median near -0.17; the highest 2% begin near 0.51. The full list was thinned out, with the highest values kept by preference.

B1: Caulobacter ParB omega fusion; a variant is named by its letters at X, in order, B8GW30 (parent)
chain: MESVVVGEPGMSEGRRGLGRGLSALLGEVDAAPAQAPGEQLGGSREAPIEILQRNPDQPRRTFREEDLEDLSNSIREKGVLQPILVRPSPDTAGEYQIVAGERAWRAAQRAGLKTVPIMVRELDDLAVLEIGIIENVQRADLNVLEEALSYKVLMEKFERTQENIAQTIGKSXSHVANXMRLLXLPDEVQSYLVSGELTAXHARAIAAAADPVALAKQIIEGGLSVRETEALARKAPNLSAGKSKGGRPPRVKDTDTQALESDLSSVLGLDVSIDHRGSTGTLTITYATLEQLDDLCNRLTRGI

Variants of: B1
Test: one-hybrid fitness for binding parS DNA (scaled: cognate 1, non-cognate 0); higher = stronger binding
Conditions: with parS DNA site
Procedure, shortened: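 Pre- and post-selection plasmids were Illumina-sequenced, three replicate libraries were pooled, and any variant with under 10 reads was removed. The libraries were Caulobacter ParB with four specificity codons randomised, selected in E. coli USO through a HIS3 reporter whose site is 19 bp from the promoter. Cells grew 48 hours at 37°C on M9 without histidine, with 0.1 mM IPTG and 5 mM 3-AT. Fitness is the log change in variant-to-wild-type read ratio, rescaled against cognate and non-cognate.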

Row | Variant | one-hybrid fitness for binding parS DNA
1 | KYTC | ≤ 0.2
2 | TIAK | ≤ 0.2
3 | PMKR | ≤ 0.2
4 | RLVQ | ≤ 0.2
5 | RLVG | 0.991
6 | RLKG | 0.945
7 | RLVK | ≤ 0.2
8 | RLKH | 0.247
9 | RLKP | ≤ 0.2
10 | QRLA | ≤ 0.2
11 | IESL | ≤ 0.2
12 | KWDD | ≤ 0.2
13 | RVNC | 0.947
14 | RVDF | ≤ 0.2
15 | RVNE | ≤ 0.2
16 | RVDC | 0.846
17 | RVNR | ≤ 0.2
18 | RVDM | 0.258
19 | YLAV | ≤ 0.2
20 | CPVL | ≤ 0.2
21 | ANSF | ≤ 0.2
22 | GFRL | ≤ 0.2
23 | RRFG | 0.831
24 | RRFD | ≤ 0.2

Row | Variant | one-hybrid fitness for binding parS DNA
25 | RRFM | ≤ 0.2
26 | RRAP | ≤ 0.2
27 | RRAR | ≤ 0.2
28 | RRAG | 0.738
29 | SKVG | ≤ 0.2
30 | CPAW | ≤ 0.2
31 | QCMI | ≤ 0.2
32 | DCNA | ≤ 0.2
33 | RHRA | 0.58
34 | RHPA | ≤ 0.2
35 | RHIA | 0.316
36 | RHDA | 0.545
37 | DHNA | ≤ 0.2
38 | RHYA | 0.562
39 | RHNA | 0.543
40 | WLCT | ≤ 0.2
41 | EVML | ≤ 0.2
42 | IDCL | ≤ 0.2
43 | LAVM | ≤ 0.2
44 | TSYY | ≤ 0.2
45 | APPD | ≤ 0.2
46 | GVQC | ≤ 0.2
47 | TPMT | ≤ 0.2
48 | IMES | ≤ 0.2

Row | Variant | one-hybrid fitness for binding parS DNA
49 | QKYV | ≤ 0.2
50 | NYKT | ≤ 0.2
51 | QTEY | ≤ 0.2
52 | RAAD | ≤ 0.2
53 | RAFP | ≤ 0.2
54 | RAAS | 1
55 | RAAH | ≤ 0.2
56 | RAFS | 1.02
57 | RAFN | 0.426
58 | FSYG | ≤ 0.2
59 | WYKS | ≤ 0.2
60 | CKSM | ≤ 0.2
61 | QYLA | ≤ 0.2
62 | RTLN | 0.43
63 | RTLS | 1.01
64 | RCHY | 0.46
65 | RSHY | 0.491
66 | RTHY | 0.544
67 | RTRP | ≤ 0.2
68 | RTRS | 0.83
69 | RTRH | 0.4
70 | RTIH | ≤ 0.2
71 | RTIP | ≤ 0.2
72 | RTLD | ≤ 0.2

Row | Variant | one-hybrid fitness for binding parS DNA
73 | RTIS | 1.01
74 | APQT | ≤ 0.2
75 | KERF | ≤ 0.2
76 | LPLK | ≤ 0.2
77 | GVFL | ≤ 0.2
78 | VTMY | ≤ 0.2
79 | RDTG | ≤ 0.2
80 | RTWD | 0.22
81 | RTSN | 0.422
82 | RTYD | ≤ 0.2
83 | RTSD | ≤ 0.2
84 | RTYS | 1
85 | RTSS | 0.938
86 | RTWS | 1.05
87 | RTPH | ≤ 0.2
88 | RTWP | 0.271
89 | RTYP | ≤ 0.2
90 | RTPN | 0.211
91 | RTPS | 0.822
92 | NVPD | ≤ 0.2
93 | TDEP | ≤ 0.2
94 | APNE | ≤ 0.2
95 | FINR | ≤ 0.2
96 | PGNR | ≤ 0.2

Row | Variant | one-hybrid fitness for binding parS DNA
97 | YRNV | ≤ 0.2
98 | PVLC | ≤ 0.2
99 | WSCE | ≤ 0.2
100 | QCQH | ≤ 0.2
101 | RTHH | ≤ 0.2
102 | RTHS | 0.944
103 | RTHD | ≤ 0.2
104 | RYFK | ≤ 0.2
105 | RYFC | 0.965
106 | RYAM | 0.267
107 | RYFQ | ≤ 0.2
108 | RYAC | 0.925
109 | RYAK | ≤ 0.2
110 | PLPR | ≤ 0.2
111 | RDNC | ≤ 0.2
112 | RSNC | 0.957
113 | RSYN | 0.406
114 | RSYC | 0.931
115 | RPNC | ≤ 0.2
116 | RPYC | ≤ 0.2
117 | RDYC | ≤ 0.2
118 | RSNQ | ≤ 0.2
119 | RCYC | 1
120 | RCNC | 0.941

Row | Variant | one-hybrid fitness for binding parS DNA
121 | RSYD | ≤ 0.2
122 | RENC | 0.27
123 | KDHC | ≤ 0.2
124 | ISLY | ≤ 0.2
125 | LALC | ≤ 0.2
126 | LFYG | ≤ 0.2
127 | TPSE | ≤ 0.2
128 | GIAA | ≤ 0.2
129 | MCGR | ≤ 0.2
130 | RPDC | ≤ 0.2
131 | RSDN | 0.313
132 | RCRC | 0.863
133 | RERC | 0.334
134 | RSDD | ≤ 0.2
135 | RSDC | 0.773
136 | REDC | ≤ 0.2
137 | RDRC | ≤ 0.2
138 | RPRC | ≤ 0.2
139 | RSRC | 0.932
140 | RCDC | 0.877
141 | RSRF | 0.281
142 | AHPR | ≤ 0.2
143 | NQNV | ≤ 0.2
144 | QPDY | ≤ 0.2

Row | Variant | one-hybrid fitness for binding parS DNA
145 | SCMC | ≤ 0.2
146 | LKGL | ≤ 0.2
147 | CAST | ≤ 0.2
148 | INPC | ≤ 0.2
149 | ETLI | ≤ 0.2
150 | FWGR | ≤ 0.2
151 | RHNH | ≤ 0.2
152 | RHDS | 0.967
153 | RHDP | ≤ 0.2
154 | RHNS | 0.864
155 | RHDH | ≤ 0.2
156 | RHND | ≤ 0.2
157 | SDHS | ≤ 0.2
158 | QQDM | ≤ 0.2
159 | MDNG | ≤ 0.2
160 | EESV | ≤ 0.2
161 | LGER | ≤ 0.2
162 | RQGL | ≤ 0.2
163 | RLTQ | ≤ 0.2
164 | RITP | ≤ 0.2
165 | RETG | 0.249
166 | RCTG | 1.02
167 | RRTG | 0.699
168 | RITD | ≤ 0.2

Row | Variant | one-hybrid fitness for binding parS DNA
169 | RRTM | 0.351
170 | RPTG | ≤ 0.2
171 | RLTD | ≤ 0.2
172 | RITG | 0.997
173 | RRTK | ≤ 0.2
174 | RLTG | 1.03
175 | QTKN | ≤ 0.2
176 | DQEG | ≤ 0.2
177 | NHEC | ≤ 0.2
178 | QCPT | ≤ 0.2
179 | IMKR | ≤ 0.2
180 | GAMN | ≤ 0.2
181 | LESA | ≤ 0.2
182 | LGIT | ≤ 0.2
183 | SQRC | ≤ 0.2
184 | GQLN | ≤ 0.2
185 | NPSA | ≤ 0.2
186 | GPFR | ≤ 0.2
187 | RHTD | ≤ 0.2
188 | RFTG | 0.977
189 | RMTH | 0.218
190 | RHTG | 0.967
191 | RKTG | 0.905
192 | RMTK | ≤ 0.2

Row | Variant | one-hybrid fitness for binding parS DNA
193 | DFTG | ≤ 0.2
194 | NFTG | ≤ 0.2
195 | RKTK | ≤ 0.2
196 | RKTR | ≤ 0.2
197 | RMTG | 1.02
198 | RHTK | ≤ 0.2
199 | ARLR | ≤ 0.2
200 | MAAN | ≤ 0.2
201 | VTYC | ≤ 0.2
202 | VAAS | ≤ 0.2
203 | WVLT | ≤ 0.2
204 | IAPF | ≤ 0.2
205 | QMYC | ≤ 0.2
206 | YLQA | ≤ 0.2
207 | IPAC | ≤ 0.2
208 | RSTG | 1
209 | RTTG | 1
210 | RTTY | 0.477
211 | RSTN | 0.461
212 | RSTP | ≤ 0.2
213 | RTTR | ≤ 0.2
214 | VSEV | ≤ 0.2
215 | PLGR | ≤ 0.2
216 | SLYF | ≤ 0.2

Row | Variant | one-hybrid fitness for binding parS DNA
217 | HVAN | ≤ 0.2
218 | SESV | ≤ 0.2
219 | KMES | ≤ 0.2
220 | AYKT | ≤ 0.2
221 | HFLP | ≤ 0.2
222 | IRCS | ≤ 0.2
223 | RNVN | ≤ 0.2
224 | RNKR | ≤ 0.2
225 | RNKT | 0.819
226 | RNVH | 0.202
227 | RNKF | 0.242
228 | RNVT | 0.514
229 | NALR | ≤ 0.2
230 | TTTT | ≤ 0.2
231 | IISE | ≤ 0.2
232 | HKNW | ≤ 0.2
233 | PIET | ≤ 0.2
234 | ILAD | ≤ 0.2
235 | RHFH | ≤ 0.2
236 | RHAS | 0.933
237 | RHAN | 0.371
238 | RHFD | ≤ 0.2
239 | RHFS | 0.965
240 | RHAP | ≤ 0.2

Row | Variant | one-hybrid fitness for binding parS DNA
241 | LHQT | ≤ 0.2
242 | RQFC | 0.816
243 | RQFY | 0.398
244 | RQAF | 0.25
245 | RQAC | 0.947
246 | RQFM | 0.279
247 | RQAQ | ≤ 0.2
248 | LNHR | ≤ 0.2
249 | ERQR | ≤ 0.2
250 | SWSW | ≤ 0.2
251 | TRLI | ≤ 0.2
252 | CQYS | ≤ 0.2
253 | LSGY | ≤ 0.2
254 | HRTK | ≤ 0.2
255 | RRMH | ≤ 0.2
256 | RIMN | 0.39
257 | RPMC | ≤ 0.2
258 | RIMC | 0.986
259 | RRMD | ≤ 0.2
260 | RLMC | 0.992
261 | RCMC | 0.976
262 | RLMP | 0.229
263 | RLMH | 0.291
264 | RDMC | ≤ 0.2

Row | Variant | one-hybrid fitness for binding parS DNA
265 | RIMD | 0.234
266 | RRMC | 0.625
267 | IMTG | ≤ 0.2
268 | GAKE | ≤ 0.2
269 | CNSF | ≤ 0.2
270 | GRPA | ≤ 0.2
271 | CRST | ≤ 0.2
272 | IKCT | ≤ 0.2
273 | RKMP | ≤ 0.2
274 | RKMC | 0.897
275 | RKMH | ≤ 0.2
276 | RAMC | 0.956
277 | RFMC | 0.824
278 | RAMQ | ≤ 0.2
279 | RFMD | ≤ 0.2
280 | RMMC | 0.992
281 | RFMN | 0.242
282 | RMMN | 0.435
283 | RMMP | ≤ 0.2
284 | RAMR | ≤ 0.2
285 | TLMF | ≤ 0.2
286 | GTMC | ≤ 0.2
287 | LVSA | ≤ 0.2
288 | ITSK | ≤ 0.2

Row | Variant | one-hybrid fitness for binding parS DNA
289 | DYWG | ≤ 0.2
290 | THDS | ≤ 0.2
291 | RKMK | ≤ 0.2
292 | YPLS | ≤ 0.2
293 | RSMC | 0.928
294 | RSMD | ≤ 0.2
295 | RHMP | ≤ 0.2
296 | RSMP | ≤ 0.2
297 | RTMN | 0.433
298 | RTMP | ≤ 0.2
299 | RHMC | 0.908
300 | RTMC | 0.982
301 | RHMN | 0.389
302 | AGSI | ≤ 0.2
303 | PTDS | ≤ 0.2
304 | FNHS | ≤ 0.2
305 | TAPE | ≤ 0.2
306 | GYWS | ≤ 0.2
